From PubChem BioAssay (NCATS) come the findings set out here.

The structures appear in SMILES notation. Inconclusive results are not listed. Where a call stands in place of a potency, no number is given. Active and inactive are the calls of the source. Calls follow the shape of the dose curve; as a rule, active = well fitted curve in the direction sought with a large enough effect; inconclusive = small, poorly fitted or top-dose-only effect, or another doubt; inactive = no such curve, though single readings can be large; an effect the other way counts as inactive or inconclusive.

Assay [1] concerns the target Protein phosphatase 1D (Homo sapiens) (UniProt O15297). The assay is described as follows: Rhodamine-PBP qHTS Assay for Modulators of WT P53-Induced Phosphatase 1 (WIP1) (AID 1347425). As to conditions: recombinant WIP1, Rhodamine-PBP phosphate fluorescence, real-time; series mostly up to 57.5 µM. The procedure, abridged: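 The read-out is the change in Rhodamine-PBP fluorescence (f1 - f0, ex 525/em 598 nm) as Pi is released, read each minute for 11 min. Final reaction: 5 nM WIP1, 10 uM phosphopeptide VEPPL-pS-QETFS, 10 uM Rh-PBP, 50 mM Tris-HCl pH 7.5, 30 mM MgCl2. Compound was preincubated with enzyme for 1 hour at room temperature.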
For orientation: Quantitative high-throughput screening tests each substance at several concentrations.

A short description of assay [2]: Primary qHTS for inhibitors of La Crosse Virus (LACV) - induced cell death in SH-SY5Y cells (AID 1508616).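 Also: top concentration of the series differs between compounds; higher means more rescue of cells from virus-induced death.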 The following applies: SH-SY5Y LACV cytopathicity rescue, ATP luminescence, 6 d; series mostly up to 4.29 µM. In short, it runs like this: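 Screening measures cell viability in LACV-infected SH-SY5Y cultures. Compound was added before virus (0.01 MOI), and ATP was detected by luminescence 6 days later.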

In assay [3] the target is Calcium and integrin-binding protein 1 (Homo sapiens) (UniProt Q99828). Nature of the assay: Primary qHTS for Identification of Calcium Integrin Binding Protein 1 (CIB1) Competitor (AID 1508620).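 Also: GST tagged CIB1 binding a fluorescein labelled alphaIIb integrin peptide tracer; top concentration of the series differs between compounds.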 As to conditions: CIB1-GST / FITC-alphaIIb peptide fluorescence polarization; series mostly up to 114 µM. In short, it runs like this:
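Fluorescence polarization competition: CIB1-GST (1 uM final) preincubated with compound 15 min at room temperature, then FITC-labeled alphaIIb peptide (100 nM final) added for another 15 min. Polarization read at Ex 480/Em 540.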

A short description of assay [4]: Counterscreen qHTS for small molecule stabilizers of the endoplasmic reticulum resident proteome: GLuc-NoTag assay (AID 1508627). As to conditions: Gaussia luciferase NoTag secretion counterscreen, luminescence, thapsigargin 100 nM for final 4 h; series mostly up to 76.4 µM. In short, it runs like this:
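Secreted GLuc lacking the SERCaMP modification is measured in SH-SY5Y cells exposed to compound for 19 h and then to thapsigargin (100 nM, 4 h) to deplete ER calcium; hits retested at 11 concentrations, up to 76.6 uM.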

Chain of Calcium and integrin-binding protein 1 (Homo sapiens) (Q99828 whole entry, looked up): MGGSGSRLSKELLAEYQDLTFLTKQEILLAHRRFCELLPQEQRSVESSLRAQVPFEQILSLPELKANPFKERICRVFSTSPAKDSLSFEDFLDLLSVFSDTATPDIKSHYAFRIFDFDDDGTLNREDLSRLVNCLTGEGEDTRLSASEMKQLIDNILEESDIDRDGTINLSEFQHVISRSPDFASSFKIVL
Chain of Protein phosphatase 1D (Homo sapiens) (O15297 whole entry, looked up): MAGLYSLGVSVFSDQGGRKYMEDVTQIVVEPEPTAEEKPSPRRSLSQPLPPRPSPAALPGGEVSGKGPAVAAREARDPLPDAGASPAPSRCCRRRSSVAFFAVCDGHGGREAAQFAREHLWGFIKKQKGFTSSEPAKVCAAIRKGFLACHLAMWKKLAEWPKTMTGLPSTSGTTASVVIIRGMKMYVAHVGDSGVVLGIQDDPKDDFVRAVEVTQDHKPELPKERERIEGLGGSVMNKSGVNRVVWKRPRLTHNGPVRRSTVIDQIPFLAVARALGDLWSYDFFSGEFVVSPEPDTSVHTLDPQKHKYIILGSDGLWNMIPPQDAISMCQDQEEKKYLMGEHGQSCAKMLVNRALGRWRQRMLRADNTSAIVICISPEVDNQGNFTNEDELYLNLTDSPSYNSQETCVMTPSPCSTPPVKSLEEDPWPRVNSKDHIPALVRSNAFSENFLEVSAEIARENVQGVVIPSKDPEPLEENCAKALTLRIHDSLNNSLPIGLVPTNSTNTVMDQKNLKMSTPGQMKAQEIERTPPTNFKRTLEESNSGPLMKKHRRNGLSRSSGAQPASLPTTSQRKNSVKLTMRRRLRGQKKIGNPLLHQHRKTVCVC

As to `O=C(NO)c1ccccc1`, the outcome in assay [1] and in assay [2] was inactive. The Potency result in assay [3] and in assay [4] was “inactive” each time.
As for `CCCCCCn1c(=O)c2c(ncn2C)n(C)c1=O`, the outcome in assay [1] and in assay [2] was inactive. For the same molecule, in assay [3], the Potency result was “inactive”.
In the case of `CCc1cccc2c(CCO)c[nH]c12`, the result in assay [1] and in assay [2] was inactive. In addition, the Potency entry in assay [3] was “inactive”.
Take `CCCCCCCC(=O)[O-].CCCCCCCC(=O)[O-].[Zn+2]`: the molecule was called inactive in assay [2].
On to `Nc1ccc(C(=O)OCC(O)CO)cc1` (configuration not stated), for which the result in assay [1] and in assay [2] was inactive. The Potency result in assay [3] was “inactive”.
Consider `OCCOCCN1CCN(C(c2ccccc2)c2ccc(Cl)cc2)CC1` (configuration not stated), for which, in assay [2], the molecule was classed as inactive. The Potency entry in assay [3] was “inactive”.
Turning to `CSc1ccc(/C=C2/C(C)=C(CC(=O)O)c3cc(F)ccc32)cc1`, in assay [2], the molecule was called inactive.
